Source: PubChem BioAssay (NCATS)
Where “and” joins values, the source holds several entries; their conditions need not be identical. Equal entries are not always repeated. Records with an inconclusive call do not appear. Calls of active or inactive are those of the source. Unless noted, the call rests on the fitted dose curve; in most records, active means well fitted curve in either direction with a large enough effect (not every such curve was filed as active); inconclusive means small, poorly fitted or top-dose-only effect, or another doubt; inactive means flat fitted curve, though single readings scatter.

Key:
[1] = AP1 Signaling Pathway (AID 357); conditions: ME-180 AP-1-bla reporter, EGF-induced, beta-lactamase ratio, 5 h; at 7.69 µM (top of the series) unless noted;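 further: ME-180 reporter cells stimulated with EGF at its EC50 level; on the % scale 0 is the no-effect control and ±100 the full control effect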
Procedure, shortened: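 AP-1-bla ME-180 cells, Opti-MEM + 0.5% dialyzed FBS, plated overnight 37 °C. Cpd titration + EC50 EGF, 5 h 37 °C. CCF4 2.5 h RT; ex 405, em 460/530 ratio → %activity, AC50.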

[2] = biological target: Cytochrome P450 1A2 (Homo sapiens) (UniProt P05177); assay: p450-cyp1a2 (AID 410; calls by dose curve; further: potency means the concentration at half of the fitted maximal effect;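 on activity change, negative = inhibition: -100% = full effect of reference inhibitor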)
Sequence of Cytochrome P450 1A2 (Homo sapiens) (P05177 whole entry, looked up): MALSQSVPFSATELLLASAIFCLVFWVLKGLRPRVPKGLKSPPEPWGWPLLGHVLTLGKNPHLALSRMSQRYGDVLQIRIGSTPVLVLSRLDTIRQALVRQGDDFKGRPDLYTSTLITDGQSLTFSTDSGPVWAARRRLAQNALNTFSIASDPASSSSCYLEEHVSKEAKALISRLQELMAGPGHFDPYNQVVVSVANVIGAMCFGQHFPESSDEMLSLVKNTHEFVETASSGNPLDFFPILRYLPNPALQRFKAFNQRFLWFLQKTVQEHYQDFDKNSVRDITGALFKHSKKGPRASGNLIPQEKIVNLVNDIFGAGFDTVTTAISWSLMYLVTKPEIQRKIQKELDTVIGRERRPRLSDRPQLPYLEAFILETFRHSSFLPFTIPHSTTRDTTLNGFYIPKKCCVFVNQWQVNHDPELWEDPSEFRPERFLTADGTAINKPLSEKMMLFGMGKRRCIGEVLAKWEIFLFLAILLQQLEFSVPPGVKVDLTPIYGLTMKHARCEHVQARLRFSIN
Procedure, shortened: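 Luminescent demethylation readout: Luciferin-ME (100uM, equal to Km) turned over by 20nM CYP1A2 for 60 min at room temperature after NADPH regeneration addition, following 10 min compound preincubation. Normalization used 57 uM furafylline as full inhibition.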

[3] = Stat Signaling Pathway (AID 446); conditions: ME-180 SIE beta-lactamase reporter, IL-6 stimulated, 5 h; at 7.69 µM (top of the series) unless noted;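 further: ME-180 cervical cancer cells given 40 pM IL-6 alongside compound; SIE-controlled beta-lactamase reporter measured as 460/530 nm FRET emission ratio; on the % scale 0 is the no-effect control and ±100 the full control effect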
Procedure, shortened: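 Normalization used AC90 stimulation (300 pM IL-6) and AC90 inhibition (125 nM pan-JAK inhibitor at 40 pM IL-6). The underlying signal is SIE-driven beta-lactamase in ME-180 cells after 5 h IL-6 exposure with compound.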

[4] = biological target: Mitogen-activated protein kinase 10 (Mus musculus) (UniProt Q61831); assay: JNK3 AlphaScreen Assay (AID 530);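 further: kinase came from lysate of stimulated human HepG2 cells; signal reports phosphorylation of biotinylated GST-cJun 1-79 at Ser73 with 10 µM ATP; on the % scale 0 is the no-effect control and ±100 the full control effect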
Procedure, shortened: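 Activity was read by AlphaScreen after JNK3-containing HepG2 lysate (cytokine pre-activated) phosphorylated biotinylated GST-cJun with 10 uM ATP at room temperature. Phospho-Ser73 cJun antibody with Protein-A acceptor beads provided detection.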

[5] = biological target: 3',5'-cyclic-AMP phosphodiesterase 4B (Homo sapiens) (UniProt Q07343); assay: qHTS Assay for Inhibitors of PDE-IV (AID 607; active means well fitted activation curve with a large enough effect in the main read-out, with a control signal flat, not every such curve was filed as active; further: % of control where 0% means no effect)
Sequence of 3',5'-cyclic-AMP phosphodiesterase 4B (Homo sapiens) (Q07343 whole entry, looked up): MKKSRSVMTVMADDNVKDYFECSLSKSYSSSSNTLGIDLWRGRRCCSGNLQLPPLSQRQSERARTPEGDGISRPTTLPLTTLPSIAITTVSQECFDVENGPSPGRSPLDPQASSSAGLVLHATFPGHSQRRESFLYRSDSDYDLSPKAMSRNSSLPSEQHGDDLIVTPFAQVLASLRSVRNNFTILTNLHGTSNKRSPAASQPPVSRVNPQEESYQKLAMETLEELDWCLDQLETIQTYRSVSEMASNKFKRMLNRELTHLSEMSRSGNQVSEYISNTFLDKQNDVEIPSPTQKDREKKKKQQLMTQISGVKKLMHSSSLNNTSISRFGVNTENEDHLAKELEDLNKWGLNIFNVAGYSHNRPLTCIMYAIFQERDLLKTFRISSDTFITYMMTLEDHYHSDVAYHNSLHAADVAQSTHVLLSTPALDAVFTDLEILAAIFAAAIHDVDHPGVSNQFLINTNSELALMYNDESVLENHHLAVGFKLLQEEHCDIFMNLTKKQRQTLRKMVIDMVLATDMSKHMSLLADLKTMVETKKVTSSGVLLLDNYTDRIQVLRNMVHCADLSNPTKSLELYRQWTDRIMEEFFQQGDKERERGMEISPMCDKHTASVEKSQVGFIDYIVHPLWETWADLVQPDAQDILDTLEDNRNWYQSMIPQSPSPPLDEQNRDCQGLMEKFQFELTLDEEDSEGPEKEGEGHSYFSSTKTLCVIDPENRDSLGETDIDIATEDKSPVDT
Procedure, shortened: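 HEK293 ACTOne cells with CNG channel (1000/well), endogenous PDE4; membrane potential dye, compounds up to 22.9 uM final. Fluorescence Ex 535/Em 590; RO 20-1724 (100 uM final) as reference.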

[6] = biological target: Cytochrome P450 3A4 (Homo sapiens) (UniProt P08684); assay: qHTS Assay for Inhibitors and Substrates of Cytochrome P450 3A4 (AID 884; active means well fitted curve in the direction sought with a large enough effect; an effect the other way counts as inactive or inconclusive; further: nearly all actives have a fitted effect of over 50% in size; further: potency means the concentration at half of the fitted maximal effect)
Sequence of Cytochrome P450 3A4 (Homo sapiens) (P08684 whole entry, looked up): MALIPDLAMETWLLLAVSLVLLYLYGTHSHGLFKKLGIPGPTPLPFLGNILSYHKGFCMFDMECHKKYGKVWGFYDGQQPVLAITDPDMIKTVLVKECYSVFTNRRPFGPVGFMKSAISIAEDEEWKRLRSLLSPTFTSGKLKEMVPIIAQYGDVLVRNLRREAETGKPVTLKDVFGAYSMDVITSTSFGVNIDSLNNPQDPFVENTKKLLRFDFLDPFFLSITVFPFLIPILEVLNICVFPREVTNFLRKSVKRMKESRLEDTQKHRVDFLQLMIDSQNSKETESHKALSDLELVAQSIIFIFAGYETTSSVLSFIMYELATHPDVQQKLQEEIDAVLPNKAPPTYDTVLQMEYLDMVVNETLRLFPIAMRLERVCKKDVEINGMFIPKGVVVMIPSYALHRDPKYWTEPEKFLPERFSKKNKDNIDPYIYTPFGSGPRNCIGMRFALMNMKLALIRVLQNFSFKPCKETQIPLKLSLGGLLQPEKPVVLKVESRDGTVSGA
Procedure, shortened: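 Luminescent readout of luciferin produced by CYP3A4 (20 nM) dealkylation of Luciferin-PPXE, 25 uM (its KM). NADPH-driven reaction ran 60 min at RT after 10 min compound preincubation; data scaled to 57 uM ketoconazole as 100% inhibition.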

[7] = biological target: Cytochrome P450 3A4 (Homo sapiens) (UniProt P08684); assay: qHTS Assay for Activators of Cytochrome P450 3A4 (AID 885; active means well fitted curve in the direction sought with a large enough effect; an effect the other way counts as inactive or inconclusive; further: nearly all actives have a fitted effect of over 65% in size)
Procedure, shortened: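 Human CYP3A4 dealkylates Luciferin-PPXE to luciferin, which luciferase detection converts to light. Substrate was at its KM (25uM), buffer 200mM KPO4, reaction 60 min at RT.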

[8] = qHTS Assay for Lipid Storage Modulators (AID 1519; calls by dose curve); conditions: Drosophila S3 cells, BODIPY lipid droplet/cell ratio, laser cytometry, cells loaded with oleic acid
Procedure, shortened: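 Cells seeded at 5,000 per well were treated with compounds over a concentration series and loaded with oleic acid (400 uM, as added). Lipid droplet fluorescence (488 nm excitation, 500-530 nm channel) was read by laser-scanning cytometry and normalized to 20 uM Triacsin C.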

[9] = biological target: Ubiquitin carboxyl-terminal hydrolase 1 (Homo sapiens) (UniProt O94782); assay: Inhibitors of USP1/UAF1: Pilot qHTS (AID 504865; active means well fitted curve in the direction sought with a large enough effect; an effect the other way counts as inactive or inconclusive; further: nearly all actives have a fitted effect of over 35% in size; further: potency means the concentration at half of the fitted maximal effect)
Sequence of Ubiquitin carboxyl-terminal hydrolase 1 (Homo sapiens) (O94782 whole entry, looked up): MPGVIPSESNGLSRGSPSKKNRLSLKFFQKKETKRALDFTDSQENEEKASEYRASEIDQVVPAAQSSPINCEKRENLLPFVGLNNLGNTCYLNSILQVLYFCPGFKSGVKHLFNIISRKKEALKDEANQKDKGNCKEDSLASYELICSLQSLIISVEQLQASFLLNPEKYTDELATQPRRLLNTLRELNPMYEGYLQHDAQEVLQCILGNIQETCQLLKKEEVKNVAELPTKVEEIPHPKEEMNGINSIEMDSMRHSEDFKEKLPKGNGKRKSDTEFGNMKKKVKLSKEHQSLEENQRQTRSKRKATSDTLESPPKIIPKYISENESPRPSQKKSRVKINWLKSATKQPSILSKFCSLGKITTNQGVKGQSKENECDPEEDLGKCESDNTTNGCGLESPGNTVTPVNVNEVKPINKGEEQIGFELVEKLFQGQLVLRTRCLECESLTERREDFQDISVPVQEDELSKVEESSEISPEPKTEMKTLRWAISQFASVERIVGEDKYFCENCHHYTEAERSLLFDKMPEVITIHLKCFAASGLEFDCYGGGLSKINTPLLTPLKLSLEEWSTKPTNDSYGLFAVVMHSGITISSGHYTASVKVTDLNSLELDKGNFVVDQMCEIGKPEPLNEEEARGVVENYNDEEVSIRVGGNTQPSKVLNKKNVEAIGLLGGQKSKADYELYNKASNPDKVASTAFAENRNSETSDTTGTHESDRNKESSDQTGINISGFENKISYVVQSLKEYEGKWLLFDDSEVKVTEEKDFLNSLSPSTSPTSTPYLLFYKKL
Procedure, shortened: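 USP1/UAF1 complex (1nM) preincubated with compound 15 min at room temperature, then Ub-Rho substrate (150nM final) added. Fluorescence read kinetically at 480/540 nm, 6 reads every 60 seconds. Buffer: 50mM HEPES pH 7.8, 0.5mM EDTA, 0.1 mg/ml BSA, 1mM TCEP, 0.01% Tween-20.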

[10] = NFAT Signaling Pathway (AID 444); conditions: Jurkat NFAT-bla M1, carbachol, beta-lactamase ratio, 5 h; at 7.69 µM (top of the series) unless noted;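 further: carbachol stimulus at about its EC50 of 1 µM final; on the % scale 0 is the no-effect control and ±100 the full control effect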
Procedure, shortened: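 Jurkat cells with NFAT-driven β-lactamase reporter and co-expressed M1 receptor, stimulated with carbachol (final 1 uM, ~EC50), compound titration, 5 h at 37 °C. CCF4 loaded 1 h at RT; 460/530 nm ratio gave %activity and AC50.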

[11] = biological target: Glucocorticoid receptor (Homo sapiens) (UniProt P04150); assay: GR-GFP Redistribution (AID 450;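 active means compounds whose dose series gives a full or clear partial fitted curve of increased nuclear translocation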; further: potency means the concentration at half of the fitted maximal effect); conditions: U2OS GR-GFP nuclear translocation, laser cytometry, 2 h
Sequence of Glucocorticoid receptor (Homo sapiens) (P04150 whole entry, looked up, the tested form may be a part): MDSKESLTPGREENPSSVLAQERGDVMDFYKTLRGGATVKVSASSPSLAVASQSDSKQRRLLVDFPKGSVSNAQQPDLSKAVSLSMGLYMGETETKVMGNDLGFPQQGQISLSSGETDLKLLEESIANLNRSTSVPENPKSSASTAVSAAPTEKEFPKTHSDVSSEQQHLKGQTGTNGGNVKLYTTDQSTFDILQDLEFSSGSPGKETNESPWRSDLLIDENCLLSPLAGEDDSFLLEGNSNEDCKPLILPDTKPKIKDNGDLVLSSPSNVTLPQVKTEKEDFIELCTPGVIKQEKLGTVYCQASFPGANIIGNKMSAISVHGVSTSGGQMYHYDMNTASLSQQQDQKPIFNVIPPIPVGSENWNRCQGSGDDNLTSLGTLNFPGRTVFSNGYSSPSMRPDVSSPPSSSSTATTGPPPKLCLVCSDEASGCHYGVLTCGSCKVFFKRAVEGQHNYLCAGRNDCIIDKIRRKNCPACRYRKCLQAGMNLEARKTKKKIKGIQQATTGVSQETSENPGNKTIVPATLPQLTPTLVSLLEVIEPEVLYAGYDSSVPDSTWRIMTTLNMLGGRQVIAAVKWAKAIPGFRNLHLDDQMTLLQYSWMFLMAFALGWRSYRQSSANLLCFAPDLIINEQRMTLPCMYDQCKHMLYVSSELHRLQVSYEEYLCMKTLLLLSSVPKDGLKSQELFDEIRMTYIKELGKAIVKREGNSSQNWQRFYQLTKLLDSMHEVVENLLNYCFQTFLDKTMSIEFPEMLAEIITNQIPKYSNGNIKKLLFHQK

[12] = biological target: Glucocorticoid receptor (Homo sapiens) (UniProt P04150); assay: GR-EFC Redistribution (AID 451; calls by dose curve; further: potency means the concentration at half of the fitted maximal effect); conditions: CHO-K1 GR-EFC translocation, beta-gal luminescence, 2 h
Procedure, shortened: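 CHO-K1 cells expressing nuclear EA and GR-ED fragments of b-gal; compounds titrated up to 46 uM final, 2 h at 37 C. GR nuclear translocation read as complemented b-gal luminescence after 1 h RT detection.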

[13] = biological target: Lysosomal acid glucosylceramidase (Homo sapiens) (UniProt P04062); assay: Glucocerebrosidase-p2 (AID 348; in the data active means potency below about 10 µM; further: potency means the concentration at half of the fitted maximal effect); conditions: purified GBA, blue fluorogenic substrate, 40 min
Sequence of Lysosomal acid glucosylceramidase (Homo sapiens) (P04062 whole entry, looked up): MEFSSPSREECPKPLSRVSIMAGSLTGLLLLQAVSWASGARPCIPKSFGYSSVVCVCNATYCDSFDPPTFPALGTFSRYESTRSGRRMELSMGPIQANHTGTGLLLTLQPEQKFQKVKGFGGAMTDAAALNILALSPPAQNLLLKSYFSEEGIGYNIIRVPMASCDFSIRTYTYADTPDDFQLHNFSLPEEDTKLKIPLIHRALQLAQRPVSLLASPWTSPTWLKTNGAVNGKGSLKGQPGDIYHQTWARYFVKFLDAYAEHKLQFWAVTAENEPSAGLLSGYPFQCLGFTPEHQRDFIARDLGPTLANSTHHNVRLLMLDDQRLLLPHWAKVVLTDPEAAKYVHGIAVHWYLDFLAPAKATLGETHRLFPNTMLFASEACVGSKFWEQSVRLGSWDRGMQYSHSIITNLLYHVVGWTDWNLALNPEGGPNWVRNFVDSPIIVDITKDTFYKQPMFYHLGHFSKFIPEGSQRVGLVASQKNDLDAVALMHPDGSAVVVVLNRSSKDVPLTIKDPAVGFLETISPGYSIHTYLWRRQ
Procedure, shortened: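 Normal human glucocerebrosidase (0.2 nM) with blue fluorogenic substrate (80 uM final) in citrate/phosphate pH 5.9 with 10mM sodium taurocholate, 0.01% tween-20; 40 min RT, NaOH/glycine stop; fluorescence Ex 365/Em 440; AC50 from a titration from 0.6 nM upwards.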

[14] = qHTS Assay for Identification of Small Molecule Agonists for Hypoxia Response Element Signaling Pathway (AID 914; active means well fitted activation curve with a large enough effect in the signal ratio, with a control signal flat, not every such curve was filed as active; the % refers to the signal ratio; further: % of control where 0% means no effect); conditions: ME-180 (cervical carcinoma) HRE-bla reporter, beta-lactamase ratio, CoCl2, 17 h; activation: stronger effect = higher value
Procedure, shortened: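 A beta-lactamase reporter under hypoxia response element control in ME-180 cells served as the system. Compound titrations plus EC50 CoCl2 ran 17 h at 37 degrees Celsius; AC50 values were fitted from %Activity.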

[15] = biological target: Dual specificity protein kinase CLK4 (Homo sapiens) (UniProt Q9HAZ1); assay: qHTS Assay for Inhibitors of CDC-like Kinase 4 (ADP-FP Assay) (AID 1795; active means well fitted curve in the direction sought with a large enough effect; an effect the other way counts as inactive or inconclusive; further: on the % scale 0 is the no-effect control and ±100 the full control effect; nearly all actives have a fitted effect of over 60% in size)
Sequence of Dual specificity protein kinase CLK4 (Homo sapiens) (Q9HAZ1 whole entry, looked up): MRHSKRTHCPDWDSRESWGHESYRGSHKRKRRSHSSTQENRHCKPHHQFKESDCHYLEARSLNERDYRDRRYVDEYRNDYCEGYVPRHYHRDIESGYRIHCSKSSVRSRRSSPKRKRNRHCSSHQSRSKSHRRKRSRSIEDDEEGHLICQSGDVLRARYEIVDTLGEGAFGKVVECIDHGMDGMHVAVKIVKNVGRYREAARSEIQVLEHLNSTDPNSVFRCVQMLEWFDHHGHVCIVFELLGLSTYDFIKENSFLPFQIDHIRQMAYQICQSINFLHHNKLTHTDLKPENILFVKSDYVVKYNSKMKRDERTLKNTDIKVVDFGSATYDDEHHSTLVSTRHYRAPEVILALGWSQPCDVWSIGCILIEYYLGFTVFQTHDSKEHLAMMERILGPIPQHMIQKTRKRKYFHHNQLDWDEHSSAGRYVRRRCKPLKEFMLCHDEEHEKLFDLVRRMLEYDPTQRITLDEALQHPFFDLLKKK
Procedure, shortened: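 Recombinant human Clk4 (6.25 nM) phosphorylated RS repeat peptide (100 uM) with 1 uM ATP in Tris pH 7.5/MgCl2/EGTA/DTT/Triton buffer for one hour. ADP was quantified by Transcreener competitive fluorescence polarization against an ADP calibration curve.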

[16] = biological target: Dual specificity protein kinase CLK4 (Homo sapiens) (UniProt Q9HAZ1); assay: qHTS Assay for Inhibitors of CDC-like Kinase 4 (ADP-Glo Assay) (AID 1771; active means well fitted curve in the direction sought with a large enough effect; an effect the other way counts as inactive or inconclusive; further: potency means the concentration at half of the fitted maximal effect; nearly all actives have a fitted effect of over 70% in size)
Procedure, shortened: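 ADP production was read by ADP-Glo luminescence after residual ATP depletion, following 1 h room-temperature reaction of 25 nM Clk4, 1 uM ATP and 100 uM RS peptide with MgCl2, EGTA, DTT and Triton X-100.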

[17] = Confirmation and Secondary Assay for Modulators of Hemoglobin Beta Chain Splicing at IVS2 654 locus (AID 910; active means well fitted curve in the direction sought with a large enough effect; an effect the other way counts as inactive or inconclusive;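 further: HeLa cells stably carrying EGFP split by mutant beta-globin IVS2-654 intron; % of control where 0% means no effect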)
Procedure, shortened: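 HeLa cells stably expressing EGFP interrupted by β-globin IVS2-654 intron, seeded overnight in Opti-MEM/2% FCS, then treated 2 days at 37 °C. Restored splicing read as total peak GFP intensity per well by laser scanning cytometry (488 nm excitation, 500–520 nm emission); 500 nM antisense PNA as control.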

[18] = Confirmation and Secondary Assay for Modulators of Hemoglobin Beta Chain Splicing at IVS2 705 locus (AID 930; active means well fitted curve in the direction sought with a large enough effect; an effect the other way counts as inactive or inconclusive;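 further: HeLa cells stably expressing the EGFP-705 splicing reporter; GFP fluorescence per well restored by corrected splicing of the IVS2-705 intron in EGFP; % of control where 0% means no effect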)
Procedure, shortened: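 Fluorescence gain (488 nm laser, 500-520 nm PMT) reflects restored correct splicing of a mutant IVS2-705 intron inside EGFP in stably transfected HeLa cells after 2-day compound treatment.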

[19] = measured here: cell count channel max response
[20] = measured here: lipid channel max response

Compound: CC(C)N1CCN(c2ccc(OC[C@@H]3CO[C@@](Cn4cncn4)(c4ccc(Cl)cc4Cl)O3)cc2)CC1
- activity change, negative = inhibition [1]: 0.955% [at 17.2 µM] (inactive)
- Potency [2]: inactive
- activity, negative = inhibition [3]: 1.27% [at 17.2 µM] (inactive)
- Potency [4]: inactive
- Potency [5]: inactive
- Potency [6]: 1.58 µM (active)
- Potency [7]: inactive
- activity change, negative = inhibition ([8]; at 25.7 µM (top of the series)): -0.441% (inactive)
- max response [8, 19]: -0.321%
- max response [8, 20]: -3.7%
- Potency [9]: inactive

Compound: CC12CC[C@@H]3c4ccc(OS(=O)(=O)O)cc4CC[C@H]3C1CCC2=O (stereo partly specified)
- activity change, negative = inhibition [1]: 19.9% [at 17.2 µM] (inactive)
- activity change, negative = inhibition [10]: -17.6% [at 17.2 µM] (inactive)
- activity, negative = inhibition [3]: -9.95% [at 17.2 µM] (inactive)
- Potency [11]: > 20.6 µM (inactive)
- Potency [12]: > 20.6 µM (inactive)
- Potency [4]: inactive
- Potency [5]: inactive
- activity change, negative = inhibition ([8]; at 25.7 µM (top of the series)): -2.17% (inactive)
- max response [8, 19]: -14.5%
- max response [8, 20]: -17.7%
- Potency [9]: inactive

Compound: COC(=O)C1=CO[C@@H](C)[C@H]2CN3CCc4c([nH]c5ccccc45)[C@@H]3C[C@H]12
- activity change, negative = inhibition [1]: -20.4% [at 17.2 µM] (inactive) and -6.91% [at 17.2 µM] (inactive)
- activity change, negative = inhibition [10]: -3.19% [at 17.2 µM] (inactive) and -17.9% [at 17.2 µM] (inactive)
- Potency [11]: > 20.6 µM (inactive)
- Potency [12]: > 20.6 µM (inactive)
- Potency [4]: inactive
- Potency [5]: inactive
- activity change, negative = inhibition ([8]; at 25.7 µM (top of the series)): -0.703% (inactive) and -0.794% (inactive)
- max response [8, 19]: 3.91% and -17.6%
- max response [8, 20]: 2.39% and -19.1%
- Potency [9]: inactive

Compound: CN1CCN(c2ccnc(-c3ccc(N(C)C)cc3)n2)CC1
- Potency [13]: > 11.4 µM (inactive)
- activity change, negative = inhibition [1]: -4.67% (inactive)
- Potency [2]: 0.794 µM (active)
- activity change, negative = inhibition [10]: 6.45% (inactive)
- activity, negative = inhibition [3]: -0.21% (inactive)
- Potency [11]: > 46 µM (inactive)
- Potency [12]: > 46 µM (inactive)
- Potency [4]: inactive
- Potency [5]: inactive
- Potency [7]: inactive
- activation [14]: 1.71% (inactive)
- activity change, negative = inhibition ([8]; at 57.5 µM (top of the series)): 10.5% (inactive)
- max response [8, 19]: 22.6%
- max response [8, 20]: 29.9%
- Potency [15]: inactive
- Potency [9]: inactive

Compound: N#Cc1cccc(-c2ccc3ncnc(NCc4ccccc4)c3c2)c1
- Potency [13]: > 11.4 µM (inactive)
- Potency [2]: 0.1 µM (active)
- activity, negative = inhibition [3]: -18.2% (inactive)
- Potency [11]: > 46 µM (inactive)
- Potency [12]: > 46 µM (inactive)
- Potency [4]: inactive
- Potency [7]: inactive
- activity change, negative = inhibition ([8]; at 57.5 µM (top of the series)): -0.0166% (inactive)
- max response [8, 19]: 4.36%
- max response [8, 20]: 2.9%
- Potency [16]: 8.91 µM (active)
- Potency [9]: 15.8 µM (active)

Compound: O=C(/C=C/c1ccc(O)c(O)c1)OC(Cc1ccc(O)c(O)c1)C(=O)O (stereo unspecified)
- Potency [6]: inactive
- Potency [17]: inactive
- outcome [18]: inactive
- activity change, negative = inhibition ([8]; at 57.5 µM (top of the series)): 6.07% (inactive) and 7.21% (inactive)
- max response [8, 19]: 10.1% and -5.16%
- max response [8, 20]: 18.1% and 1.39%
